Test [1] has as its target Lysosomal acid glucosylceramidase (Homo sapiens) (UniProt P04062). Briefly: Glucocerebrosidase-p2 (AID 348; in the data active = potency below about 10 µM; also: potency is read from the fitted curve at half-maximal effect). Particulars: purified GBA, blue fluorogenic substrate, 40 min. The method in brief: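 Compounds titrated from 0.6 nM upwards against 0.2 nM enzyme in pH 5.9 citric acid/KH2PO4, taurocholate, tween-20; blue fluorogenic substrate 80 uM, 40 min room temperature, stopped and read Ex 365/Em 440 for AC50.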

Test [2] is described as follows: AP1 Signaling Pathway (AID 357). Also: % is scaled to controls: 0 for no effect and ±100 for the full control effect. To be noted: ME-180 AP-1-bla reporter, EGF-induced, beta-lactamase ratio, 5 h; at 7.69 µM (top of the series) unless noted. The method in brief: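 ME-180 cells with beta-lactamase reporter under AP-1 response element, stimulated with EC50 EGF; compounds tested in titration series, 5 h at 37 °C. CCF4 substrate added 2.5 h at room temperature; 460/530 nm emission ratio gave %activity and AC50.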

Test [3] concerns the target Cytochrome P450 1A2 (Homo sapiens) (UniProt P05177). Briefly: p450-cyp1a2 (AID 410; calls by dose curve; also: potency is read from the fitted curve at half-maximal effect;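 as to activity change, negative = inhibition: -100% = full effect of reference inhibitor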). Particulars: recombinant CYP1A2, luciferin-ME demethylation, luminescence; series mostly up to 57 µM. The method in brief:
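Human CYP1A2 (20nM) demethylated Luciferin-ME at its Km (100uM) in 100mM KPO4. After 10 min compound preincubation, NADPH regeneration ran the reaction 60 min at room temperature. Luciferin was read by luminescence, normalized to 57 uM furafylline.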

Test [4] in a line: NFAT Signaling Pathway (AID 444).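 Also: carbachol stimulus at about its EC50 of 1 µM final; % is scaled to controls: 0 for no effect and ±100 for the full control effect.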 To be noted: Jurkat NFAT-bla M1, carbachol, beta-lactamase ratio, 5 h; at 7.69 µM (top of the series) unless noted. The method in brief:
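Jurkat cells with NFAT-driven β-lactamase reporter and co-expressed M1 receptor, stimulated with carbachol (final 1 uM, ~EC50), compound titration, 5 h at 37 °C. CCF4 loaded 1 h at RT; 460/530 nm ratio gave %activity and AC50.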

A short description of test [5]: Stat Signaling Pathway (AID 446).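 Also: ME-180 cervical cancer cells given 40 pM IL-6 alongside compound; SIE-controlled beta-lactamase reporter measured as 460/530 nm FRET emission ratio; % is scaled to controls: 0 for no effect and ±100 for the full control effect.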 To be noted: ME-180 SIE beta-lactamase reporter, IL-6 stimulated, 5 h; at 7.69 µM (top of the series) unless noted. The method in brief: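 Screening format detects activators and inhibitors alike: ME-180 SIE-bla cells stimulated at 40 pM IL-6 for 5 hrs with compound, then dual-emission beta-lactamase read at 405 nm excitation.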
For test [6], the target named is Glucocorticoid receptor (Homo sapiens) (UniProt P04150). Briefly: GR-EFC Redistribution (AID 451; calls by dose curve; also: potency is read from the fitted curve at half-maximal effect). To be noted: CHO-K1 GR-EFC translocation, beta-gal luminescence, 2 h. The method in brief:
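CHO-K1 cells expressing nuclear EA and GR-ED fragments of b-gal; compounds titrated up to 46 uM final, 2 h at 37 C. GR nuclear translocation read as complemented b-gal luminescence after 1 h RT detection.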

Test [7] has as its target Mitogen-activated protein kinase 10 (Mus musculus) (UniProt Q61831). Briefly: JNK3 AlphaScreen Assay (AID 530).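 Also: kinase came from lysate of stimulated human HepG2 cells; signal reports phosphorylation of biotinylated GST-cJun 1-79 at Ser73 with 10 µM ATP; % is scaled to controls: 0 for no effect and ±100 for the full control effect.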 Particulars: JNK3 lysate, c-Jun phosphorylation; series mostly up to 57.1 µM. The method in brief:
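qHTS format: compounds tested as titrations against IL-1beta/TNF-alpha-activated HepG2 lysate JNK3 with biotin-GST-cJun substrate and 10 uM ATP at room temperature. Loss of anti-phospho-cJun AlphaScreen signal indicates inhibition.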
A general note: In Alpha technology, singlet oxygen from a donor bead excites a nearby acceptor bead.

Test [8] addresses 3',5'-cyclic-AMP phosphodiesterase 4B (Homo sapiens) (UniProt Q07343). Description: qHTS Assay for Inhibitors of PDE-IV (AID 607; active = well fitted activation curve with a large enough effect in the main read-out, with a control signal flat, not every such curve was filed as active; also: % of control where 0% means no effect). Particulars: HEK293 ACTOne CNG channel cells, membrane potential fluorescence; series mostly up to 22.9 µM. The method in brief: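 The readout is membrane depolarisation from a cAMP-sensing CNG channel, detected with a potential dye at ex 535/em 590. Cells were HEK293-derived (endogenous PDE-IV) at 1000 cells/well, titrated up to 22.9 uM final.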

Test [9] is described as follows: qHTS Assay for Lipid Storage Modulators (AID 1519; calls by dose curve). To be noted: Drosophila S3 cells, BODIPY lipid droplet/cell ratio, laser cytometry, cells loaded with oleic acid; for activity change, negative = inhibition: at 57.5 µM (top of the series). The method in brief: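 Cells seeded at 5,000 per well were treated with compounds over a concentration series and loaded with oleic acid (400 uM, as added). Lipid droplet fluorescence (488 nm excitation, 500-530 nm channel) was read by laser-scanning cytometry and normalized to 20 uM Triacsin C.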

A short description of test [10]: Primary qHTS for small molecule stabilizers of the endoplasmic reticulum resident proteome: Secreted ER Calcium Modulated Protein (SERCaMP) assay (AID 1508630; active = well fitted inhibition curve with a large enough effect; also: % is scaled to controls: 0 for no effect and ±100 for the full control effect). To be noted: SH-SY5Y GLuc-SERCaMP (Gaussia luciferase released on ER calcium loss) secretion, thapsigargin, luminescence; series mostly up to 38.4 µM. The method in brief: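 GLuc-SERCaMP-expressing SH-SY5Y cells, pretreated 16 h with compound, are challenged with thapsigargin to empty ER calcium stores; after 4 h, coelenterazine is added directly to the medium and luminescence is imaged.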
A general note: qHTS replaces the single test concentration by a dilution series.

Setting [11] is: measured here: cell count channel max response.
The mark [12] stands for this setting: measured here: lipid channel max response.

Each structure is given as a SMILES string. Inconclusive results are not listed. The source made the active and inactive calls. Unless noted, calls follow the shape of the dose curve; as a rule, active = well fitted curve in either direction with a large enough effect (not every such curve was filed as active); inconclusive = small, poorly fitted or top-dose-only effect, or another doubt; inactive = flat fitted curve, though single readings scatter.

Chain of Glucocorticoid receptor (Homo sapiens) (P04150 whole entry, looked up, the tested form may be a part): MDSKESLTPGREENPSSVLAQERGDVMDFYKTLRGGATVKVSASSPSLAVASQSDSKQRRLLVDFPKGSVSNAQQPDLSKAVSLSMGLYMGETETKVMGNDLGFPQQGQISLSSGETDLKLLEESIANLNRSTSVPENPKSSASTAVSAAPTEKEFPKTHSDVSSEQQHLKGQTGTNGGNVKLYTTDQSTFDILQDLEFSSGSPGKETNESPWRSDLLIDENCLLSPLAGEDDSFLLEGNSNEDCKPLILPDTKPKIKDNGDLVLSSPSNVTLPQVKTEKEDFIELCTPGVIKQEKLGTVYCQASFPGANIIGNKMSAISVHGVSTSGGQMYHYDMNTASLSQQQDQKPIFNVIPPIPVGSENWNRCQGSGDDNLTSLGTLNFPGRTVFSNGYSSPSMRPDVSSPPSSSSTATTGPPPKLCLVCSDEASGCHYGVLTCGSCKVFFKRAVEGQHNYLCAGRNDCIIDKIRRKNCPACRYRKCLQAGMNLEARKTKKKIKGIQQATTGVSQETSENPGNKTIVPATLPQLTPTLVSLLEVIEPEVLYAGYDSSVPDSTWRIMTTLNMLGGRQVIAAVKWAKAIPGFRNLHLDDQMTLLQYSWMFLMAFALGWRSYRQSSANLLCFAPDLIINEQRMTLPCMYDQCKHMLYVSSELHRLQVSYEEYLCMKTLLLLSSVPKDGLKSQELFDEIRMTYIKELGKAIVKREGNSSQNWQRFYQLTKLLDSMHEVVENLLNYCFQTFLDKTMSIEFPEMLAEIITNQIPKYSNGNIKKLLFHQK
Chain of Cytochrome P450 1A2 (Homo sapiens) (P05177 whole entry, looked up): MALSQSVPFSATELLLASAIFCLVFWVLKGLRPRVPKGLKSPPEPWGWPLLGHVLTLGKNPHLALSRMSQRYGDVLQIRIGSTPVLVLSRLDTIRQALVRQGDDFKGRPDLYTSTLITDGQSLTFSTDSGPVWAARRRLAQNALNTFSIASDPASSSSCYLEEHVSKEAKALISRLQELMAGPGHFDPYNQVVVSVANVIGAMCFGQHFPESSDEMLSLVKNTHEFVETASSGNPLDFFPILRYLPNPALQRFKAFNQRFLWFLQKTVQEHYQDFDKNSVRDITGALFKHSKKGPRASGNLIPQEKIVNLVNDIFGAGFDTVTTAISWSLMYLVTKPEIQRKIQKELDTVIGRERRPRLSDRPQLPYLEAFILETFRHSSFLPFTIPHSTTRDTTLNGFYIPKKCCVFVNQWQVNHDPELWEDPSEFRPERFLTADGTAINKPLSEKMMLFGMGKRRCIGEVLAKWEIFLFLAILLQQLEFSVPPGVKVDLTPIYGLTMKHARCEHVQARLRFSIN
Chain of 3',5'-cyclic-AMP phosphodiesterase 4B (Homo sapiens) (Q07343 whole entry, looked up): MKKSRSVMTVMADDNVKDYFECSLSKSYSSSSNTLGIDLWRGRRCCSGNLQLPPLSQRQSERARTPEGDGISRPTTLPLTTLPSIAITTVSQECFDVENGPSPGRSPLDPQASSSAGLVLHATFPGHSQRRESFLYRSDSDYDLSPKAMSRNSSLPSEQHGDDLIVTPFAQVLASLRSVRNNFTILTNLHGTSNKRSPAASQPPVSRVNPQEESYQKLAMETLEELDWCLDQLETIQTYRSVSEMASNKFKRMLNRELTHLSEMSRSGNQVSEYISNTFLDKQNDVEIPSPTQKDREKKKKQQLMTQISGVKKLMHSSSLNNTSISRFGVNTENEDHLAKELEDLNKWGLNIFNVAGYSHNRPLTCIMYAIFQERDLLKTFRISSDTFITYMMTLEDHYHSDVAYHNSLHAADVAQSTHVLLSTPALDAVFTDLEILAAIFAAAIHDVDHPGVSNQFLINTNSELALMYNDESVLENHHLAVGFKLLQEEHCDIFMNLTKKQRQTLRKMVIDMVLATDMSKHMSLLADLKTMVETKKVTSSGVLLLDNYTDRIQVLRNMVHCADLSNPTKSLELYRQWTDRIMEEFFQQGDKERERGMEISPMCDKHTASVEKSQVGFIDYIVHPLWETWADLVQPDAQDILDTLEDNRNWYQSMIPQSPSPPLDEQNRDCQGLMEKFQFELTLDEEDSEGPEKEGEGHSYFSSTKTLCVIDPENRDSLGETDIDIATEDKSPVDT
Chain of Lysosomal acid glucosylceramidase (Homo sapiens) (P04062 whole entry, looked up): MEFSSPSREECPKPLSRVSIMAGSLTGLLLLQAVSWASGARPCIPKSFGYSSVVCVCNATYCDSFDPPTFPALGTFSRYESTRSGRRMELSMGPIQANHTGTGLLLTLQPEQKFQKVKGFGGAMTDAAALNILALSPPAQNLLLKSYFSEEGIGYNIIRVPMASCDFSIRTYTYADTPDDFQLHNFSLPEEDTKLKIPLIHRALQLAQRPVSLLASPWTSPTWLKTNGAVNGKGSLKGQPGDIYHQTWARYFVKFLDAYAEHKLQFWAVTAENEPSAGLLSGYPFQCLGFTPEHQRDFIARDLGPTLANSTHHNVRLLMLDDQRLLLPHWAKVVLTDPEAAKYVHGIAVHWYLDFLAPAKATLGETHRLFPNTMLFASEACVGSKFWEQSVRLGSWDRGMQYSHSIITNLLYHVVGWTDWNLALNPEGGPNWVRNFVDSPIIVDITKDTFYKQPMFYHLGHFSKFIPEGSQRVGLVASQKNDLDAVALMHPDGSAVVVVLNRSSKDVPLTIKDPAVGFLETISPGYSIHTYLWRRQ

With `Cn1cccc1C(=O)N1CCC2(CCN(C(=O)Nc3cccc(F)c3)CC2)CC1`, the Potency in test [1] was > 11.4 µM (inactive); in [6], > 46 µM (inactive). The activity change, negative = inhibition in test [2] was -12.6% (inactive); in test [4], 15.8% (inactive); in test [9], 6.54% (inactive). The Potency result in test [3], in [8] and in test [10] was “inactive” throughout. The activity, negative = inhibition in test [5] was -3.96% (inactive). Also, the compound was called inactive in test [7]. Moreover, the max response in test [9] (setting [11]) amounted to 18.2%; in test [9] (setting [12]) it was 25.2%.

Take `O=C(c1cc(C(F)(F)F)cc(C(F)(F)F)c1)N1CCC2(CCN(Cc3nccs3)CC2)CC1`: the results for the Potency in test [1] and in test [6] were > 11.4 µM (inactive) and > 46 µM (inactive), respectively. Also, the activity change, negative = inhibition in test [2] is -2.3% (inactive); in test [4] it was -17.7% (inactive); in [9], 1.84% (inactive). The Potency result in test [3], in test [8] and in test [10] was “inactive” throughout. In addition, the activity, negative = inhibition in test [5] was -29.1% (inactive). In addition, the result in [7] was inactive. Besides, the values for the max response in test [9] (setting [11]) and in test [9] (setting [12]) were 16.9% and 21.6%, respectively.

On to `CC(=O)N1CCC2(CCN(Cc3ccncc3)CC2)CC1`, for which the results for the Potency in test [1] and in test [6] were > 11.4 µM (inactive) and > 46 µM (inactive), respectively. For the same compound, the activity change, negative = inhibition was 5.96% (inactive) in test [2], -0.25% (inactive) in [4] and 2.82% (inactive) in test [9]. Moreover, the Potency result in test [3], in test [8] and in test [10] was “inactive” each time. Moreover, the activity, negative = inhibition in test [5] was -6.6% (inactive). The call in test [7] was inactive. Besides, the max response in test [9] (setting [11]) turned out to be 7.01%; in test [9] (setting [12]), 14.4%.

Take `CS(=O)(=O)N1CCC2(CCN(C(=O)Nc3cccc(F)c3)CC2)CC1`: the Potency was > 11.4 µM (inactive) in [1] and > 46 µM (inactive) in test [6]. Also, the values for the activity change, negative = inhibition in test [2], in test [4] and in test [9] were -2.81% (inactive), 8.92% (inactive) and 4.55% (inactive), respectively. Further, the Potency entry in [3], in test [8] and in test [10] was “inactive” throughout. Moreover, the activity, negative = inhibition in [5] is -6.54% (inactive). Further, the compound was classed as inactive in test [7]. The figures for the max response in [9] (setting [11]) and in test [9] (setting [12]) were 4.7% and 11.5%, respectively.

Turning to `COc1ccc(NC(=O)N2CC3(CCN(C(=O)c4c(C)noc4C)CC3)C2)cc1`, the Potency was > 11.4 µM (inactive) in test [1] and > 46 µM (inactive) in test [6]. In addition, the activity change, negative = inhibition in test [2] is 4.05% (inactive); in test [4], 15.1% (inactive); in test [9] it was 4.67% (inactive). In addition, the Potency entry in test [3], in test [8] and in [10] was “inactive” in each case. For the same compound, the activity, negative = inhibition in test [5] is -8.69% (inactive). The call in test [7] was inactive. The figures for the max response in test [9] (setting [11]) and in [9] (setting [12]) were 5.82% and 14.2%, respectively.

For the compound `Cc1noc(C)c1C(=O)N1CCC[C@@]2(CCN(C(=O)NC(C)C)C2)C1`, the values for the Potency in test [1] and in test [6] were > 11.4 µM (inactive) and > 46 µM (inactive), respectively. For the same compound, the activity change, negative = inhibition in test [2] was -0.0457% (inactive); in test [4], 7.59% (inactive); in [9], 3.68% (inactive). In addition, the Potency result in [3], in test [8] and in [10] was “inactive” throughout. In test [5], the activity, negative = inhibition was -12.3% (inactive). The result in test [7] was inactive. Further, the max response in [9] (setting [11]) turned out to be 13.4%; in test [9] (setting [12]) it was 18.4%.

Take `O=C(Nc1ccccc1)N1CC[C@@]2(CCCN(C(=O)c3ccco3)C2)C1`: the Potency in test [1] is > 11.4 µM (inactive); in test [3] it was 10 µM (active); in test [6] it was > 46 µM (inactive). The activity change, negative = inhibition in test [2] is -6.95% (inactive); in test [4], 4.43% (inactive); in test [9], 0.607% (inactive). Further, in test [5], the activity, negative = inhibition is -3.48% (inactive). In addition, the compound was classed as inactive in test [7]. The Potency result in test [8] and in test [10] was “inactive” throughout. The max response in test [9] (setting [11]) came out at 5.04%; in test [9] (setting [12]) it was 7.34%.

Values taken from PubChem BioAssay (NCATS).
